These results are taken from PubChem BioAssay (Tox21).

Where “and” joins values, the source holds several entries; their conditions need not be identical. Identical values can stand only once. Inconclusive results are not listed. The source holds several records for some structures; these can differ, active in one and inactive in another. Calls of active or inactive are those of the source. Calls follow the shape of the dose curve; as a rule, active = well fitted inhibition curve with a large enough effect in the repeat runs; inconclusive = weak or mixed curves; inactive = no such curve, though single readings can be large or run the other way.
% is scaled to controls: 0 for no effect and ±100 for the full control effect; potency is read from the fitted curve at half-maximal effect.

Sequence of Cytochrome P450 2D6 (Homo sapiens) (P10635 whole entry, looked up): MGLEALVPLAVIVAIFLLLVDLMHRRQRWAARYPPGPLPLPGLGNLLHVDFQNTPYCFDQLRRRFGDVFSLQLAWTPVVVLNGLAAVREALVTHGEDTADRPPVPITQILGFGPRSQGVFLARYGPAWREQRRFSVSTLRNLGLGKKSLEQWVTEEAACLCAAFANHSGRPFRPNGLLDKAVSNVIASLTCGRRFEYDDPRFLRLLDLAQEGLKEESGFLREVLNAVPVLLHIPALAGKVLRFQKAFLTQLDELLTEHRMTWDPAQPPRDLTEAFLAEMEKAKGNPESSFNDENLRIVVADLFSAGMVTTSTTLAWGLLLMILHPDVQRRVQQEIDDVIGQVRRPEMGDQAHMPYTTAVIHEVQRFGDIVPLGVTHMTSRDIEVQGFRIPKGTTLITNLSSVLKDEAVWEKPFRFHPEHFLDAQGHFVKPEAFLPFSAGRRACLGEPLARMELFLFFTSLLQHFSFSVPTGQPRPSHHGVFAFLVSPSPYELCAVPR
Sequence of Cytochrome P450 2C19 (Homo sapiens) (P33261 whole entry, looked up): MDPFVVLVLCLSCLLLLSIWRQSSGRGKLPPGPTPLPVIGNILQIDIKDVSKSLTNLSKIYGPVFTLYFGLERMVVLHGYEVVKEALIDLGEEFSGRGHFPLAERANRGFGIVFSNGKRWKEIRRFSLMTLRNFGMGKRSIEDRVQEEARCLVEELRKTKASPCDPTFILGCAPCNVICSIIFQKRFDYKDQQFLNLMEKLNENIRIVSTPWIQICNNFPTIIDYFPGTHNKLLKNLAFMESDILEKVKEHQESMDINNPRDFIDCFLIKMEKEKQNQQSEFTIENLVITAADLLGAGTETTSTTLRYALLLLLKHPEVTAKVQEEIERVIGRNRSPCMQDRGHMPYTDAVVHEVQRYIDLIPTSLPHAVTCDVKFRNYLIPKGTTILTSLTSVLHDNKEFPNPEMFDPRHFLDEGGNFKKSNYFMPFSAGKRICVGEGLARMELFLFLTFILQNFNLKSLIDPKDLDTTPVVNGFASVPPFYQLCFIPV

The first test concerns the target Cytochrome P450 2D6 (Homo sapiens) (UniProt P10635). Put plainly: Cytochrome P450 Family 2 Subfamily D Member 6 (CYP2D6) small molecule antagonists: luciferase reporter qHTS assay (AID 1671196). Also: nearly all actives have a fitted effect of over 50% in size. As to conditions: P450-Glo CYP2D6 enzyme assay, luciferin luminescence, 1 h; series mostly up to 115 µM; activity change, negative = inhibition: at the top concentration. The method in brief: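 Quantitative HTS of Tox21 chemicals against CYP2D6 using a luminescent proluciferin substrate. After NADPH addition, 1 h room-temperature reaction; luminescence recorded 20 min post detection reagent.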
In general terms: In a reporter assay the amount or activity of a reporter protein is the signal.
For `CN(C)CCC(c1ccccc1)c1ccccn1` (stereo not given), the Potency is 35.7 µM (active).

Take `O=c1[nH]c(=O)n([C@H]2C[C@H](O)[C@@H](CO)O2)cc1Br`: the Potency result is “inactive”.

As to `OCCOCCOCCO`, the Potency entry is “inactive”.

In the case of `CC(=O)OCC(=O)[C@@]12N=C(C)O[C@@H]1C[C@H]1[C@@H]3CCC4=CC(=O)C=C[C@]4(C)[C@H]3[C@@H](O)C[C@@]12C`, the “activity change, negative = inhibition” value was -8.8% [at 53 µM] (inactive).

On to `O=C(O)c1ccc2c(c1)C(=O)OC2=O`, for which the “activity change, negative = inhibition” value is -20.1% (inactive).

With `OC[C@H]1O[C@@](CO)(O[C@H]2O[C@H](CO)[C@@H](O)[C@H](O)[C@H]2O)[C@@H](O)[C@@H]1O`, the Potency entry was “inactive”.

With `Cc1ccc(N(C)C)cc1`, the Potency entry is “inactive and 35.6 µM (active)”.

Consider `O=C(OCCOCCOC(=O)c1ccccc1)c1ccccc1`, for which the Potency entry was “inactive”.

Regarding `O=C(Oc1ccccc1)c1ccccc1`, the Potency result is “inactive”.

Turning to `CC(C)(N)CO`, the Potency result is “inactive”.

`CCCC(C)=O`: the Potency result was “inactive”.

Regarding `CCCCC(CC)COC(=O)CCCCC(=O)OCC(CC)CCCC` (stereo not given), the Potency result is “inactive”.

On to `CCCCCC/C(C=O)=C\c1ccccc1`, for which the Potency entry is “inactive”.

Consider `Cc1ccc(S(N)(=O)=O)cc1`, for which the Potency entry was “inactive”.

As for `FC(F)(F)c1ccc(Cl)c(Cl)c1`, the Potency entry was “inactive”.

`C[Si](O[Si](C)(C)C)O[Si](C)(C)C`: the Potency result was “inactive”.

As to `C=C(C)C(=O)Nc1ccc(Cl)c(Cl)c1`, the “activity change, negative = inhibition” value is -19.3% (inactive).

`CCCCC(CC)COC(=O)CS` (stereo not given): the Potency is 28.6 µM (active).

`COS(C)(=O)=O`: the “activity change, negative = inhibition” value was -25.7% (inactive).

In the case of `CC(c1cc2ccccc2s1)N(O)C(N)=O` (stereo not given), the “activity change, negative = inhibition” value is -10.3% [at 53 µM] (inactive).

For `Cc1cc(C)c(C)cc1C`, the Potency result is “inactive”.

Regarding `CCCCOC(=O)COc1ccc(Cl)cc1Cl`, the Potency entry was “inactive”.

In the case of `CC1CCC2CC1C2(C)C` (stereo not given), the Potency is 21.6 µM (active) and inactive.

In the case of `CCCCCOC(C)=O`, the “activity change, negative = inhibition” value is -0.704% (inactive).

As to `CCCCCC(N)=O`, the Potency entry was “inactive”.

Turning to `C=CCOC(=O)c1ccccc1C(=O)OCC=C`, the “activity change, negative = inhibition” value is -25.5% (inactive).

With `OCC(CO)(CBr)CBr`, the Potency entry is “inactive”.

For `O=c1[nH]c(=O)n([C@H]2CCCO2)cc1F`, the Potency result is “inactive”.

For `CCCCN(CCCC)CCCC`, the “activity change, negative = inhibition” value is -6.51% (inactive).

Take `C=CCNC(N)=S`: the Potency was 61.9 µM (active) and inactive.

Consider `COc1cc(Cc2cnc(N)nc2N)cc(OC)c1OC`, for which the “activity change, negative = inhibition” value was -0.543% [at 53 µM] (inactive).

For `C=C(C)C(=O)OCCOCCOCCOC(=O)C(=C)C`, the Potency is 20 µM (active) and inactive.

Take `CCC(O)OCCCOC` (stereo not given): the Potency entry was “inactive”.

`CN(C)CCCN`: the Potency result was “inactive”.

Turning to `CCc1cccc(C)c1N`, the Potency result was “inactive”.

For a further test, the target named is Cytochrome P450 2C19 (Homo sapiens) (UniProt P33261). The experiment in a line: Cytochrome P450 Family 2 Subfamily C Member 19 (CYP2C19) small molecule antagonists: luciferase reporter qHTS assay (AID 1671197). Also: nearly all actives have a fitted effect of over 65% in size. Particulars: P450-Glo CYP2C19 enzyme, luciferin luminescence, 1 h; series mostly up to 115 µM; activity change, negative = inhibition: at the top concentration. Put shortly:
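Light output is proportional to CYP2C19 activity: proluciferin substrate is converted to luciferin, then detected by a luciferin detection reagent that also stops the 1 h, 37C NADPH-driven reaction. Ketoconazole serves as positive control.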
For the compound `CN(C)CCC(c1ccccc1)c1ccccn1` (stereo not given), the “activity change, negative = inhibition” value is 1.48% [at 52.9 µM] (inactive).

On to `O=c1[nH]c(=O)n([C@H]2C[C@H](O)[C@@H](CO)O2)cc1Br`, for which the Potency entry is “inactive”.

With `OCCOCCOCCO`, the Potency result was “inactive”.

On to `CC(=O)OCC(=O)[C@@]12N=C(C)O[C@@H]1C[C@H]1[C@@H]3CCC4=CC(=O)C=C[C@]4(C)[C@H]3[C@@H](O)C[C@@]12C`, for which the Potency result was “inactive”.

Regarding `O=C(O)c1ccc2c(c1)C(=O)OC2=O`, the Potency result is “inactive”.

Regarding `OC[C@H]1O[C@@](CO)(O[C@H]2O[C@H](CO)[C@@H](O)[C@H](O)[C@H]2O)[C@@H](O)[C@@H]1O`, the Potency entry is “inactive”.

For `Cc1ccc(N(C)C)cc1`, the Potency entry was “inactive and 50.2 µM (active)”.

For `O=C(OCCOCCOC(=O)c1ccccc1)c1ccccc1`, the Potency is 35.5 µM (active) and 39.9 µM (active).

On to `O=C(Oc1ccccc1)c1ccccc1`, for which the “activity change, negative = inhibition” value is 16.1% (inactive).

In the case of `CCCC(C)=O`, the Potency result is “inactive”.

As to `CCCCC(CC)COC(=O)CCCCC(=O)OCC(CC)CCCC` (stereo not given), the Potency was 70.6 µM (active).

As to `CCCCCC/C(C=O)=C\c1ccccc1`, the Potency is 40.4 µM (active) and 20 µM (active).

As to `Cc1ccc(S(N)(=O)=O)cc1`, the Potency was 19.9 µM (active) and inactive.

Regarding `FC(F)(F)c1ccc(Cl)c(Cl)c1`, the Potency entry was “inactive”.

Regarding `C[Si](O[Si](C)(C)C)O[Si](C)(C)C`, the Potency result was “inactive”.

`C=C(C)C(=O)Nc1ccc(Cl)c(Cl)c1`: the Potency was 22.7 µM (active) and 31.6 µM (active).

`CCCCC(CC)COC(=O)CS` (stereo not given): the Potency is 25.5 µM (active) and inactive.

Turning to `COS(C)(=O)=O`, the Potency result is “inactive”.

Take `CC(c1cc2ccccc2s1)N(O)C(N)=O` (stereo not given): the Potency was 31.7 µM (active).

With `Cc1cc(C)c(C)cc1C`, the Potency entry was “inactive”.

For the compound `CCCCOC(=O)COc1ccc(Cl)cc1Cl`, the Potency is 36 µM (active) and 39.9 µM (active).

As for `Oc1cccc2ccccc12`, the Potency was 23 µM (active) and 39.9 µM (active).

On to `CC1CCC2CC1C2(C)C` (stereo not given), for which the “activity change, negative = inhibition” value is 14.3% (inactive).

Take `CCCCCOC(C)=O`: the Potency is 32.1 µM (active) and inactive.

On to `CCCCCC(N)=O`, for which the Potency entry is “inactive”.

For the compound `C=CCOC(=O)c1ccccc1C(=O)OCC=C`, the Potency is 1.56 µM (active) and 1.26 µM (active).

`OCC(CO)(CBr)CBr`: the “activity change, negative = inhibition” value was 3.99% (inactive).

As for `O=c1[nH]c(=O)n([C@H]2CCCO2)cc1F`, the “activity change, negative = inhibition” value is -8.59% [at 52.9 µM] (inactive).

In the case of `C=CCNC(N)=S`, the Potency was 69.4 µM (active) and inactive.

Consider `COc1cc(Cc2cnc(N)nc2N)cc(OC)c1OC`, for which the Potency result is “inactive”.

On to `O=C1CCC(N2C(=O)c3ccccc3C2=O)C(=O)N1` (stereo not given), for which the Potency result is “inactive”.

Regarding `C=C(C)C(=O)OCCOCCOCCOC(=O)C(=C)C`, the Potency is 22.5 µM (active) and 31.7 µM (active).

For `CCC(O)OCCCOC` (stereo not given), the Potency was 41 µM (active) and inactive.

Regarding `CN(C)CCCN`, the Potency result is “inactive”.

For the compound `CCc1cccc(C)c1N`, the Potency was 68.8 µM (active) and 71 µM (active).
